Measured values reported in PubChem BioAssay AID1159580 (chemical genetic matrix, 2015).
Screen size: about 5,500 compounds; about 2,000 (36%) were called active. About 18% were inconclusive and are not listed. Cut-off read from the data, not from the text of the source: active = normalized growth mostly below about 0.91 (no sharp cut-off); inconclusive = no clear call, values can overlap the other calls; inactive = mostly above about 0.92. The list shows a part of the results.

Assay: chemical genetic growth profiling, strain panel (AID 1159580);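 note: tested at 20 µM; growth read once vehicle control cultures reached saturation at 30 °C; 1 = growth at the plate median or of vehicle wells; lower values mean less growth of the strain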
Conditions: S. cerevisiae deletion strains, growth OD

Measured: normalized growth

CC(N)=NCCCC[C@@H](N)C(=O)O
inactive: locus YAL013W, strain DEP1, active compounds read low 1.01 | locus YAL040C, strain CLN3, active compounds read low 0.998 | locus YCL061C, strain MRC1 (second series), active compounds read low 1.01 | locus YDR150W, strain NUM1, active compounds read low 1 | locus YDR363W, strain ESC2, active compounds read low 1.01 | locus YER002W, strain NOP16, active compounds read low 0.994 | locus YJR075W, strain HOC1, active compounds read low 1 | locus YMR263W, strain SAP30, active compounds read low 1.01 | locus YNL128W, strain TEP1, active compounds read low 1.02 | locus YNL175C, strain NOP13, active compounds read low 1 | locus YNL197C, strain WHI3, active compounds read low 1.01 | locus YNL224C, strain SQS1, active compounds read low 1.01 | locus YNL322C, strain KRE1, active compounds read low 1.02 | locus YOR083W, strain WHI5 (second series), active compounds read low 1.01 | locus YPL055C, strain LGE1, active compounds read low 1
